Experiment [1] concerns the target Paired box protein Pax-6 (Homo sapiens) (UniProt P26367). Briefly: ATG_Pax6_CIS: Attagene CIS-FACTORIAL HepG2 Assay for human Paired Box 6 (PAX6) (AID 2282956). As to conditions: HepG2 CIS-FACTORIAL PAX6 reporter transcription, RNA readout; actives raise or lower the signal. Put shortly:
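Readout: reporter transcript fluorescence after RT-PCR and capillary electrophoresis. Cells: HepG2, transiently transfected with cis-regulated MRTUs. Exposure 24 h. Gain or loss of signal fitted bidirectionally relative to DMSO.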

Experiment [2] in a line: ATG_PXRE_CIS: Attagene CIS-FACTORIAL HepG2 Assay for human Pregnane X Receptor Element (PXRE) (AID 2282957). As to conditions: HepG2 Attagene CIS-FACTORIAL PXRE reporter, mRNA; actives raise or lower the signal. Put shortly:
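Using HepG2 transfected with multiple reporter transcription units, endogenous factor-driven transcription was scored as reporter mRNA after 24 h exposure.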

The nature of experiment [3]: ATG_PPRE_CIS: Attagene CIS-FACTORIAL HepG2 Assay for human Peroxisome Proliferator-activated Response Element (PPRE) (AID 2282958). Conditions: HepG2 PPRE cis-element reporter, Attagene transcription factor profiling; actives raise or lower the signal. Put shortly: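 HepG2 cells are transiently transfected with multiplexed cis-promoter reporter units to report endogenous PPAR activity. After 24 h dosing, reporter mRNA is read by RT-PCR and capillary electrophoresis. Fitting is bidirectional against DMSO.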

Experiment [4] can be described thus: ATG_RORE_CIS: Attagene CIS-FACTORIAL HepG2 Assay for human RAR-related Orphan Receptor Element (RORE) (AID 2282959). As to conditions: HepG2 Attagene cis-factorial RORE reporter, mRNA; actives raise or lower the signal. In a few lines: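 HepG2 cells carrying transiently transfected cis-regulated reporter units; RORE-driven reporter mRNA quantified 24 h post-dosing by RT-PCR, 6-FAM primer extension, HpaI digestion and capillary electrophoresis. Bidirectional fit versus DMSO.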

Experiment [5] in a line: ATG_Sox_CIS: Attagene CIS-FACTORIAL HepG2 Assay for human SRY-box transcription factor (SOX) (AID 2282960). As to conditions: HepG2 Attagene cis-factorial SOX reporter, mRNA; actives raise or lower the signal. Put shortly:
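HepG2 cells transiently transfected with multiple cis-regulated reporter units, then dosed for 24 h. Reporter mRNA quantified by RT-PCR, fluorescent labelling, HpaI digestion and capillary electrophoresis; bidirectional fit versus DMSO.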

Experiment [6] deals with Transcription factor Sp1 (Homo sapiens) (UniProt P08047). Briefly: ATG_Sp1_CIS: Attagene CIS-FACTORIAL HepG2 Assay for human Specificity Protein 1 (Sp1) (AID 2282961). As to conditions: HepG2 Sp1 cis-reporter transcription, actives raise or lower the signal. Put shortly: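 HepG2 cells transiently transfected with multiplexed cis-regulated reporter constructs, chemical exposure 24 h. Reporter mRNA quantified by RT-PCR with capillary electrophoresis; bidirectional fit relative to DMSO.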
Chain of Transcription factor Sp1 (Homo sapiens) (P08047 whole entry, looked up): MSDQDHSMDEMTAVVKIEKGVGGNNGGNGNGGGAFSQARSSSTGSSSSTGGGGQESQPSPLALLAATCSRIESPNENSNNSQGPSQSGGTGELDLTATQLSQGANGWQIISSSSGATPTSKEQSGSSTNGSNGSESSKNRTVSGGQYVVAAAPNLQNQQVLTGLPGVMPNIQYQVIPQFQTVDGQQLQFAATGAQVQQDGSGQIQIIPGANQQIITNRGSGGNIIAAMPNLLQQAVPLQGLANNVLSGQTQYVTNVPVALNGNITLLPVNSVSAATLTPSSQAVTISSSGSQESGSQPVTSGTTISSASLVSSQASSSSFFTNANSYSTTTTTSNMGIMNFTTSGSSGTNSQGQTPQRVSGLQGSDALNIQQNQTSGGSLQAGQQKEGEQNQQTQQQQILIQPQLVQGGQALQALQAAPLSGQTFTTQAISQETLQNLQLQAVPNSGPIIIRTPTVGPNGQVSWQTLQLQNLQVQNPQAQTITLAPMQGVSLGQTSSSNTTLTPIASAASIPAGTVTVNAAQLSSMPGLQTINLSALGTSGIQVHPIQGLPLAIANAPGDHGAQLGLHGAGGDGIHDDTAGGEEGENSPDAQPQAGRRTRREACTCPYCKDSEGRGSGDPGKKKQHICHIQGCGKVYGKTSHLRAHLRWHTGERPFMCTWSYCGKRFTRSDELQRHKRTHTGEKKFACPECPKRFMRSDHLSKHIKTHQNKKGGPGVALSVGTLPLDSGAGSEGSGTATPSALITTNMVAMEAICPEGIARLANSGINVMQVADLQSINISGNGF

Experiment [7] is described as follows: ATG_SREBP_CIS: Attagene CIS-FACTORIAL HepG2 Assay for human Sterol Regulatory Element Binding (SREBP) (AID 2282962). As to conditions: HepG2 Attagene cis-factorial SREBP reporter, mRNA; actives raise or lower the signal. Put shortly: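 Readout: fluorescent reporter-transcript peaks resolved by capillary electrophoresis after RT-PCR. Cells were human HepG2 carrying transfected cis-promoter reporter constructs, dosed for 24 h. Gain or loss of signal was fitted against DMSO controls.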

Experiment [8] deals with Signal transducer and activator of transcription 3 (Homo sapiens) (UniProt P40763). The experiment is described as follows: ATG_STAT3_CIS: Attagene CIS-FACTORIAL HepG2 Assay for human Signal Transducer and Activator of Transcription 3 (STAT3) (AID 2282963). As to conditions: HepG2, Attagene cis-factorial STAT3 reporter transcription; actives raise or lower the signal. In a few lines:
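Cis-factorial format: endogenous transcription factors in HepG2 drive transfected reporter units. After 24 h treatment, reporter RNA was reverse-transcribed, amplified, FAM-labelled and HpaI-digested before CE analysis; activity scored in both directions against DMSO.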

A short description of experiment [9]: ATG_TA_CIS: Attagene CIS-FACTORIAL HepG2 Assay for human TA Basal Promoter (AID 2282964). Conditions: HepG2 Attagene CIS-factorial TA basal promoter reporter; actives raise or lower the signal. Put shortly:
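Read-out: fluorescent reporter-transcript fragments resolved by capillary electrophoresis after RT-PCR and HpaI digestion. Source: HepG2 cells carrying transiently transfected multi-reporter cis constructs, treated 24 h. Endpoint fitted bidirectionally relative to DMSO.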

The nature of experiment [10]: ATG_TCF_b_cat_CIS: Attagene CIS-FACTORIAL HepG2 Assay for human T-Cell-Factor with beta-catenin (TCF/b-cat) (AID 2282965). Conditions: HepG2 TCF/beta-catenin cis-reporter transcription, actives raise or lower the signal. In a few lines: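 Endogenous TCF/LEF activity read as reporter transcript level via RT-PCR and capillary electrophoresis fluorescence in transfected HepG2, 24 h exposure; gain or loss of signal fitted against DMSO controls.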

A short description of experiment [11]: ATG_TAL_CIS: Attagene CIS-FACTORIAL HepG2 Assay for human TAL Basal Promoter (AID 2282966).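 Further: background control endpoint measuring basal TAL promoter reporter mRNA not a specific factor.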 As to conditions: HepG2 Attagene cis-factorial TAL promoter reporter; actives raise or lower the signal. In a few lines: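 After 24 hours of chemical exposure, transfected HepG2 cells yielded RNA that was converted to 6-FAM-labelled, HpaI-digested reporter fragments for capillary electrophoresis. Values derive from bidirectional fitting against DMSO controls.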

Experiment [12] is described as follows: ATG_TGFb_CIS: Attagene CIS-FACTORIAL HepG2 Assay for human Transforming Growth Factor (TGF) (AID 2282967). Conditions: HepG2 Attagene CIS TGFb reporter, mRNA transcription; actives raise or lower the signal. Put shortly:
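Transient MRTU transfection of HepG2 (FuGene 6). Dose 24 h. TriZol RNA, oligo(dT) RT, PCR, 6-FAM primer extension, HpaI cut, CE. Bidirectional fit, DMSO = baseline.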

Experiment [13] is described as follows: ATG_VDRE_CIS: Attagene CIS-FACTORIAL HepG2 Assay for human Vitamin D Receptor Element (VDRE) (AID 2282968). As to conditions: HepG2 VDRE cis-reporter transcription, actives raise or lower the signal. In a few lines:
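Measures endogenous factor activity through cis-element-driven reporter transcripts in transiently transfected HepG2. Cells are treated 24 h; reporter mRNA is quantified by RT-PCR and capillary electrophoresis; fitting is bidirectional.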

Experiment [14] deals with Estrogen receptor (Homo sapiens) (UniProt P03372). The experiment is described as follows: ATG_ERa_TRANS: Attagene TRANS-FACTORIAL HepG2 Assay for human Estrogen Receptor alpha (ERa) (AID 2282970; active means hit-call score of the fitted dose curve at least 0.9, where 1 is the maximum). As to conditions: HepG2 Attagene TRANS ERa GAL4 reporter, mRNA. In a few lines:
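Liver-derived HepG2 cells expressing chimeric nuclear receptor-Gal4 proteins from transient transfection were exposed for 24 hours. Gain of reporter mRNA signal versus DMSO, read by capillary electrophoresis of FAM-labelled PCR products, was recorded.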

Experiment [15] addresses Steroid hormone receptor ERR1 (Homo sapiens) (UniProt P11474). Briefly: ATG_ERRa_TRANS: Attagene TRANS-FACTORIAL HepG2 Assay for human Estrogen-Related Receptor alpha (ERRa) (AID 2282971; active means hit-call score of the fitted dose curve at least 0.9, where 1 is the maximum). Conditions: HepG2 Attagene TRANS reporter, ERRa transactivation. In a few lines: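 Reporter transcript induction was quantified by RT-PCR and capillary electrophoresis of FAM-labelled, HpaI-cut products after 24 h treatment of HepG2 cells carrying transiently transfected GAL4-UAS reporter units and an exogenous ERRa-Gal4 fusion; activity scored as increase over DMSO.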

Experiment [16] has as its target X-box-binding protein 1 (Homo sapiens) (UniProt P17861). The experiment is described as follows: ATG_Xbp1_CIS: Attagene CIS-FACTORIAL HepG2 Assay for human X-box Binding Protein 1 (XBP1) (AID 2282972). Conditions: HepG2 XBP1 cis-element reporter, Attagene multiplex; actives raise or lower the signal. Put shortly: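 Read-out: fluorescent reporter mRNA fragments resolved by capillary electrophoresis after RT-PCR. Human HepG2 liver cells carried transfected cis-promoter reporter units and were exposed to chemicals for 24 hours. Gain or loss of signal fitted relative to DMSO baseline.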

The nature of experiment [17]: ATG_M_19_TRANS: Attagene TRANS-FACTORIAL HepG2 Assay for M19 Transcription Factor (Internal Marker) (AID 2282974; active means hit-call score of the fitted dose curve at least 0.9, where 1 is the maximum). As to conditions: HepG2 Attagene TRANS-FACTORIAL M19 internal marker reporter. In a few lines:
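HepG2 transiently transfected with GAL4-UAS multiplex reporter constructs, exposed 24 h; reporter RNA quantified by RT-PCR, 6-FAM labeling, HpaI digestion and capillary electrophoresis; internal background marker fitted upward versus DMSO.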

The nature of experiment [18]: ATG_PBREM_CIS: Attagene CIS-FACTORIAL HepG2 Assay for human Phenobarbital-responsive Enhancer Module (PBREM) (AID 2282955). As to conditions: HepG2 PBREM cis-reporter, Attagene multiplexed transcription; actives raise or lower the signal. Put shortly:
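HepG2 cells transiently transfected with multiple cis-regulated reporter units measure endogenous transcription factor activity; 24 h compound exposure. Reporter mRNA quantified by RT-PCR, fluorescent labelling, HpaI digestion and capillary electrophoresis; bidirectional fit versus DMSO.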

Drawing on PubChem BioAssay (EPA / NIEHS), this text covers outcome and AC50 for six compounds.

Results filed as inconclusive are left out. The source made the active and inactive calls. How the source made its calls, unless noted: active means hit-call score of the fitted dose curve at least 0.9, where 1 is the maximum; inactive means score below 0.9.

Chain of Estrogen receptor (Homo sapiens) (P03372 whole entry, looked up, the tested form may be a part): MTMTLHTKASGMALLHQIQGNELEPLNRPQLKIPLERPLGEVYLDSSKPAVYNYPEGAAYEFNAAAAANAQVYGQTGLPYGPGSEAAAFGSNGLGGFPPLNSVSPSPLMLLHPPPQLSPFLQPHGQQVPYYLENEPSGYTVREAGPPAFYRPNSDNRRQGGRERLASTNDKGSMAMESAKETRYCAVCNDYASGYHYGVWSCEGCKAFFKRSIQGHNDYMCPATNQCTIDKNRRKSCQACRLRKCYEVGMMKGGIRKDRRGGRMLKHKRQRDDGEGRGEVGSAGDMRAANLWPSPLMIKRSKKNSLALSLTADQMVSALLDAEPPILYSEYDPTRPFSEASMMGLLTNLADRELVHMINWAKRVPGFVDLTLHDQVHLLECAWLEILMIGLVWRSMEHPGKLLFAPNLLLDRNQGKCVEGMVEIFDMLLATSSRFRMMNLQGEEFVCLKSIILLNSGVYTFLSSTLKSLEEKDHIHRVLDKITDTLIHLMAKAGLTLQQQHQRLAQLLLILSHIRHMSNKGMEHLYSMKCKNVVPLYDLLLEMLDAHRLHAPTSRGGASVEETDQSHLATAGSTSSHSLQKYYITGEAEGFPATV
Chain of X-box-binding protein 1 (Homo sapiens) (P17861 whole entry, looked up, the tested form may be a part): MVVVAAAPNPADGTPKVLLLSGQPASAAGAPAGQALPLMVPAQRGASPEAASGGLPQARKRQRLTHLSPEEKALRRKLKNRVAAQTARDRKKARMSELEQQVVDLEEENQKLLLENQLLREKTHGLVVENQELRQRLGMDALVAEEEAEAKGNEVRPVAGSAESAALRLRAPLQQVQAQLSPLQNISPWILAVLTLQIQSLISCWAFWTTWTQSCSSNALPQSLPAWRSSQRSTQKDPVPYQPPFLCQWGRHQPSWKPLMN
Chain of Paired box protein Pax-6 (Homo sapiens) (P26367 whole entry, looked up): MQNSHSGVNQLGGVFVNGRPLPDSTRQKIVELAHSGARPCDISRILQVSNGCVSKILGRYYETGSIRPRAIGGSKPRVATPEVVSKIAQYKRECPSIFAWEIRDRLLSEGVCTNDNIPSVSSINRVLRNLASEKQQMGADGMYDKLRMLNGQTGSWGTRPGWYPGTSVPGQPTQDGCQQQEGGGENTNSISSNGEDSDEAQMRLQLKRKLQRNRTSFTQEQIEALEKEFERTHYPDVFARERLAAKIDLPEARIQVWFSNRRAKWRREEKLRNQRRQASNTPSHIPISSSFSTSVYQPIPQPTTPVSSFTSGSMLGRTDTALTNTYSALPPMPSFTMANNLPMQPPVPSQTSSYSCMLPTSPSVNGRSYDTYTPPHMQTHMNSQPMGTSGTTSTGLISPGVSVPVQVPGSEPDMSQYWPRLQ
Chain of Steroid hormone receptor ERR1 (Homo sapiens) (P11474 whole entry, looked up, the tested form may be a part): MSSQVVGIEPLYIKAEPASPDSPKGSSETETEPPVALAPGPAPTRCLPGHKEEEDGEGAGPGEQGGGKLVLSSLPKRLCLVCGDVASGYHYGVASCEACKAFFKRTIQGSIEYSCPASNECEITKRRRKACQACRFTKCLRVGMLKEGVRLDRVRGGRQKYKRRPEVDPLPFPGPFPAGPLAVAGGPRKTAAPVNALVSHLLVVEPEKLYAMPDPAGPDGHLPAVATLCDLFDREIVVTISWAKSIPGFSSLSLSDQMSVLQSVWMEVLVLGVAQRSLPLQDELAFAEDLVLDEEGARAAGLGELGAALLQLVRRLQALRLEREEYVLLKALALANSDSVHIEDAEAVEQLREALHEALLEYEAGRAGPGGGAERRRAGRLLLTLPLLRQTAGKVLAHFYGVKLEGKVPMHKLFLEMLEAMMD
Chain of Signal transducer and activator of transcription 3 (Homo sapiens) (P40763 whole entry, looked up): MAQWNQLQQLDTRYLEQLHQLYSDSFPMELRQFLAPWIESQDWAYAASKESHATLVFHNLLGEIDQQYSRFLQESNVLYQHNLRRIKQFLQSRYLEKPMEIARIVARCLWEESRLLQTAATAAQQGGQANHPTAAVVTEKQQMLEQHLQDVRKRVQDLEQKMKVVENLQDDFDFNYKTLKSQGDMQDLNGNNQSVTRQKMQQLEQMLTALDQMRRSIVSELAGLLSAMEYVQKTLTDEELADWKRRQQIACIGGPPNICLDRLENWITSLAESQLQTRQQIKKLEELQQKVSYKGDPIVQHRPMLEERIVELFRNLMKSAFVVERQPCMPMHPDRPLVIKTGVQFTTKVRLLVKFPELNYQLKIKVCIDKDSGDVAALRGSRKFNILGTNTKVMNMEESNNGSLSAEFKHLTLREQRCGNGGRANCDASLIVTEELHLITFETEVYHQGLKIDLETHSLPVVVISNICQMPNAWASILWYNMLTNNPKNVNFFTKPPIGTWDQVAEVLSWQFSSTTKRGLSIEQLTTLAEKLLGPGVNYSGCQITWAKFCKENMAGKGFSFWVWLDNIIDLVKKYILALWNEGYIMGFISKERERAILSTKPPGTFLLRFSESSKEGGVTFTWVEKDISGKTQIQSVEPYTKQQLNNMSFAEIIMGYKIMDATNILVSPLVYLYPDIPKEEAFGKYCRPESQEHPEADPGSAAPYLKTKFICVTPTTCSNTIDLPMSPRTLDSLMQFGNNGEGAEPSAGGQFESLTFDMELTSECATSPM

`COC(=O)N(C(=O)N1CO[C@@]2(C(=O)OC)Cc3cc(Cl)ccc3C2=N1)c1ccc(OC(F)(F)F)cc1`: the compound was classed as inactive in [1], in experiment [3], in [5], in [6], in experiment [8] and in experiment [9]. In addition, the compound was called inactive in experiment [10], in experiment [11], in experiment [12], in [14], in experiment [15] and in experiment [16]. Further, the result in [17] was inactive. Also, the AC50 (in general, the concentration giving half of the maximal activity seen) was 1.24 µM (active) in [2], 13.2 µM (active) in experiment [4], 5.39 µM (active) in experiment [7] and 2.98 µM (active) in experiment [13].

For the compound `CS(=O)(=O)c1ccc(C(=O)C2C(=O)CCCC2=O)c([N+](=O)[O-])c1`, the outcome in experiment [18], in experiment [1], in [2], in experiment [3], in [4] and in experiment [5] was inactive. Further, the compound was called inactive in experiment [6], in experiment [7], in experiment [8], in experiment [9], in [10] and in experiment [11]. The outcome in experiment [12] and in experiment [16] was inactive.

Regarding `Cc1ccc(N=CN(C)C=Nc2ccc(C)cc2C)c(C)c1`, the result in experiment [18], in [1], in experiment [2], in [4], in experiment [5] and in experiment [6] was inactive. The compound was called inactive in [7], in experiment [8], in experiment [9], in experiment [10], in experiment [11] and in [12]. In addition, the outcome in experiment [13] and in experiment [16] was inactive.

As to `COc1cc(Cl)c(OC)cc1Cl`, the result in experiment [1], in [5], in [6], in [7], in [8] and in [9] was inactive. Also, the compound was classed as inactive in [10], in [11], in [12], in [14], in [15] and in [16]. Besides, the call in [17] was inactive. Moreover, the concentration at half-maximal activity (AC50) in experiment [2] was 50 µM (active).

Turning to `N#CN=C1SCCN1Cc1ccc(Cl)nc1`, the call in experiment [1], in [3], in [4], in experiment [5], in experiment [6] and in experiment [7] was inactive. Moreover, the outcome in [8], in experiment [9], in experiment [10], in experiment [11], in experiment [12] and in [14] was inactive. The outcome in [15], in experiment [16] and in experiment [17] was inactive. Moreover, the half-maximal activity concentration (AC50) in experiment [2] is 50 µM (active).

Take `Cn1c(-c2ccccc2)cc(-c2ccccc2)[n+]1C`: the outcome in experiment [18], in experiment [1], in [2], in experiment [4], in experiment [5] and in experiment [6] was inactive. The compound was called inactive in experiment [7], in experiment [8], in experiment [9], in experiment [10], in experiment [11] and in [12]. Further, the outcome in experiment [14], in experiment [15], in experiment [16] and in experiment [17] was inactive.
